Bioassay records (PubChem)
Most compounds without a hit are left out; they make up all but 1.7% or so of the library.
Plk1 PBD FP – inhibitors of human Plk1 polo box domain binding; P53350; Plk1 PBD phosphopeptide binding, fluorescence polarization; actives 0.13% (n = 97,000); AID 693; inhibition, %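 (tested at about 20 µM)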; in the data active = inhibition above about 34%, passing the limit was not always enough
Target sequence (P53350 whole entry, looked up, the tested form may be a part): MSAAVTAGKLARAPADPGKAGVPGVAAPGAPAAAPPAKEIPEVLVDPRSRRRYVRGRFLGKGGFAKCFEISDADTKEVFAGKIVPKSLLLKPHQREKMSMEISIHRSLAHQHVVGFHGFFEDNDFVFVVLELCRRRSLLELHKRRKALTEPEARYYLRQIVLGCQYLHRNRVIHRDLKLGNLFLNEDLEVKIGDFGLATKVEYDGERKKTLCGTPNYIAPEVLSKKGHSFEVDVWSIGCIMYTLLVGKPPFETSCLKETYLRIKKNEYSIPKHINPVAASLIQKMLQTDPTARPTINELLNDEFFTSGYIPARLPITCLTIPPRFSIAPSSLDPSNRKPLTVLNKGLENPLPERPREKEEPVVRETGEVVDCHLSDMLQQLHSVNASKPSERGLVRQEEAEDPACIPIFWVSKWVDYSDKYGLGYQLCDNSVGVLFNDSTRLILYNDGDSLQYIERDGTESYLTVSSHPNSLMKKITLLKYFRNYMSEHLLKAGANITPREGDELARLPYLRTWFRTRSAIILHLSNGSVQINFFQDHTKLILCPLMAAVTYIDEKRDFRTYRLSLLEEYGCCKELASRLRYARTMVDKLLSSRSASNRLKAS
Pyk2 oligo antag – Pyk2 (human) oligomerization antagonism. Q14289. Q293 cells, Pyk2 FERM NanoBiT luminescence; stronger effect = lower value. z-score (the deposit names both 25 µM and 10 µM). actives 0.83% (n = 99,000);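 active = Z-score of -3 or lower, scaled per plate to the spread of control and sample wells; inactive = z-score above -3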;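 also: negative z-score means lost luminescence so less FERM oligomerization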
PTPN22 act – increases human PTPN22 phosphatase activity. recombinant LYP, DiFMUP fluorescence; 0 = plate median, 100 = signal doubled. Q9Y2R2. AID 697. actives 0.11% (n = 96,000). activation, % at 2 µM;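 active = activation at 2 µM above a set limit, the mean plus 5 SD, cut at about 37% in these data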
LYP inh 2 – inhibitors of human LYP (PTPN22) phosphatase; Q9Y2R2; recombinant LYP catalytic domain, DiFMUP fluorescence; inhibition, % at 2 µM; actives 0.21% (n = 96,000);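 active = inhibition at 2 µM at or above a set limit, the screen mean plus 3 SD, cut at about 24% in these data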;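 also: 0% = DMSO with enzyme and 100% = enzyme fully blocked by orthovanadate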
PLK1 inh – blocks human PLK1 kinase activity; AID 619; inhibition, % at 10 µM; actives 0.53% (n = 97,000); recombinant PLK1 kinase, TR-FRET peptide phosphorylation; P53350;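 active = inhibition of 50% or more in the single-concentration screen; inactive = inhibition below 50%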;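 also: 0% = DMSO max control and 100% = H-89 dihydrochloride min control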
Numbers without * were called inactive; . = no result given.

SMILES | Plk1 PBD FP | Pyk2 oligo antag | PTPN22 act | LYP inh 2 | PLK1 inh
CN1CCN(C(=O)c2c(NC(=O)c3ccco3)sc3c2CCC(C(C)(C)C)C3)CC1 (stereo not given) | -8.3 | -4.61* | -10.1 | 8.0 | -14.0
Cc1ccccc1C(=O)Nc1ccc2nc3n(c(=O)c2c1)CCC3 | 5.5 | . | 13.7 | -15.4 | -12.3
O=C(NC1CCCCC1)N(Cc1cc2cc3c(cc2[nH]c1=O)OCCO3)C1CCCCC1 | -0.8 | -0.75 | -1.4 | 2.4 | -9.9
O=C(CCCn1c(=S)[nH]c2ccccc2c1=O)N1CCN(c2cccc(Cl)c2)CC1 | 9.6 | -3.02* | -0.1 | 1.8 | -11.3
CC(C)c1ccc(N=c2c([N+](=O)[O-])nn(-c3ccc4c(c3)OCCO4)n2O)cc1 | -15.3 | -3.98* | -10.3 | 14.8 | -0.3
CN(C(=O)c1cccc(Nc2ccc(-c3ccc4c(c3)OCCO4)nn2)c1)C1CCCCC1 | -10.3 | -3.59* | -4.1 | 3.6 | -5.4
CCOc1ccc(Nc2cc(C)nc(N3CCOCC3)n2)cc1 | -32.2 | -0.36 | -9.0 | 8.1 | -5.0
CC1CCCCN1C(=O)Cn1c(=O)n(CCC(=O)NCc2ccco2)c(=O)c2sccc21 (stereo not given) | 21.1 | 0.2 | 0.1 | -1.3 | -14.8
Cn1c(C(=O)N2CCN(c3ccc(Cl)cc3)CC2)cc2c(=O)[nH]c3ccccc3c21 | 16.4 | -0.45 | -8.1 | 7.5 | 51.5*
O=C(Cc1ccccc1)Nc1ccc(-c2nnc(-c3ccco3)o2)cc1 | -5.3 | 1.59 | -5.1 | 0.7 | -0.9
CC(=O)c1ccc(OCC(O)CN2CCOCC2)cc1 (stereo not given) | -18.8 | . | . | . | 64.9*
Cc1ccc(NC(=O)CN2C(=O)S/C(=C\c3cccn3-c3cccc(C(=O)O)c3)C2=O)c(C)c1 | 1.1 | 0.91 | -48.3 | 49.6* | -8.3
CCCCSc1nc(N)c(C#N)c(-c2cccs2)c1C#N | -24.0 | -3.84* | 0.8 | -3.4 | -9.3
COc1cc2c(cc1OC)C1=C(C#N)CN(CC(=O)O)CN1CC2 | 27.8 | . | . | . | 61.3*
COc1ccccc1-n1nnnc1SCc1cc2c(cc1Br)OCO2 | 5.2 | -2.03 | -1.9 | 1.2 | 21.8
COc1ccc(-c2cn(/N=C/c3ccc(Cl)cc3Cl)c(N)n2)cc1 | -20.1 | -0.05 | -13.1 | 12.3 | 61.2*
CSc1nc2ccc(Nc3nc(N4CCOCC4)nc(N4CCOCC4)n3)cc2s1 | -17.3 | -3.39* | -2.1 | -0.4 | -7.9
COc1ccc(N2CCN(c3nc(NCCc4ccc(OC)c(OC)c4)nc(OC)n3)CC2)cc1 | -11.6 | -3.07* | 1.5 | -1.1 | -9.8
CCOC(=O)c1c(-c2ccc(Cl)cc2)c(C#N)c(=O)n(N)c1N | -3.6 | -0.32 | -3.4 | 6.4 | -13.1
COc1cnc(-c2ccccn2)nc1Sc1ccc(Cl)cc1 | 27.4 | -0.22 | -27.6 | 29.9* | -39.6
CN(C)c1ccc(/C=C2\C(=O)N(c3ccc([N+](=O)[O-])cc3)N=C2N2CCOCC2)cc1 | 8.6 | . | -8.0 | 7.1 | -7.0
Cc1cc(NCCOCCO)n2ncc(-c3ccc(Cl)cc3)c2n1 | -16.2 | -0.74 | -4.8 | -2.5 | -11.3
CC1CCCN(S(=O)(=O)c2ccc(C(=O)Nc3nnc(-c4ccccc4Cl)o3)cc2)C1 (stereo not given) | 2.8 | -3.84* | -10.0 | 8.8 | -14.4
COc1cc(/C=C(/C#N)c2ccccc2)ccc1Oc1ccc([N+](=O)[O-])cn1 | -7.4 | 0.38 | . | . | -11.4
COc1ccc(NC(=O)Nc2nccs2)cc1 | 5.2 | -0.2 | -4.9 | 6.5 | 3.8
SMILES | Plk1 PBD FP | Pyk2 oligo antag | PTPN22 act | LYP inh 2 | PLK1 inh
CC(C)CNC(=O)COc1ncnc2ccccc12 | 19.0 | -0.15 | 10.6 | -8.0 | -1.6
Cc1ccccc1NS(=O)(=O)c1cc(C(=O)Nc2cccc(N(C)S(C)(=O)=O)c2)ccc1C | 7.5 | -3.03* | -2.3 | 4.3 | -2.4
O=C(NNC(=O)c1cc2cc3ccccc3nc2s1)c1cccc(Cl)c1 | 10.3 | 0.44 | -24.7 | 27.1* | -22.8
CC(Sc1nc(-c2ccccc2)cc(C(F)(F)F)n1)C(=O)N1CCC(C(N)=O)CC1 (stereo not given) | 17.8 | -0.54 | 10.1 | -13.6 | -13.2
Cc1nn(-c2ccccc2)c(C)c1/C=N/NC(=O)c1cc(C23CC4CC(CC(C4)C2)C3)[nH]n1 | 10.0 | 0.46 | -34.3 | 37.7* | -7.0
C=CCN1C(=O)C(CC(=O)Nc2ccc(OC)cc2)N(Cc2ccco2)C1=S (stereo not given) | -34.0 | -0.06 | 6.2 | -2.1 | 0.5
COc1ccc(-c2ccc3c(N)c(C(=O)c4ccc(OC)c(OC)c4)sc3n2)cc1 | -10.5 | -0.2 | -9.0 | 7.8 | -17.5
CSc1nc2nc(C)cc(-c3ccccc3)n2n1 | -15.8 | -0.08 | -4.7 | 3.6 | -9.4
CCCc1nnc(NC(=O)c2ccc(N3C(=O)C4C5C=CC(C5)C4C3=O)cc2)s1 (stereo not given) | -11.8 | -3.23* | 16.6 | -16.0 | 9.6
CCOc1ccc(-n2c(-c3ccccc3)nnc2-c2ccccc2)cc1 | . | -0.65 | . | . | .
C=CCn1c(SCC(=O)Nc2sc(C)c(C)c2C(=O)OCC)nnc1-c1sc(N)nc1C | -17.2 | -4.48* | 1.0 | -3.2 | -8.8
O=C(NCCNS(=O)(=O)c1cccc(C(F)(F)F)c1)c1cc(OCC(F)(F)F)ccc1OCC(F)(F)F | -0.4 | 0.83 | -9.1 | 12.7 | -10.6
COCCNC(=O)CS(=O)(=O)Cc1nc(-c2ccc(C)cc2)oc1C | 15.7 | . | . | . | 67.0*
CCOc1ccc(-c2[nH]ncc2Oc2ccccc2OC)c(O)c1 | -9.0 | -3.02* | -12.5 | 9.6 | -6.3
CCOC(=O)C(C(C)=O)C(c1ccc(OCCC(C)C)cc1)C(C(C)=O)C(=O)OCC (stereo not given) | 14.4 | 0.59 | 2.4 | -0.7 | -8.3
Cc1ccc(NC(=O)CSCC(=O)Nc2ccc(N3CCOCC3)c(Cl)c2)cc1 | -6.0 | -1.16 | -0.9 | -2.0 | -6.6
COc1ccc(NC(=O)CC2C(=O)N(c3ccc(F)cc3)C(=S)N2NC(=O)c2ccc(Cl)cc2)cc1 (stereo not given) | . | -0.2 | . | . | .
O=C(Cn1ncn2c(cc3ccccc32)c1=O)NCc1ccco1 | -1.2 | -0.53 | -0.2 | -2.9 | -4.6
COc1ccc(Cl)cc1CN1CCN(c2nc(C)cc(C)c2C#N)CC1 | 26.0 | -1.74 | -1.2 | -1.5 | 61.9*
Cc1ccc(C(=O)COC(=O)CNS(=O)(=O)c2ccccc2)cc1[N+](=O)[O-] | 33.0 | 0.54 | 5.6 | -2.9 | 2.4
CN(CC(=O)Nc1nccs1)S(=O)(=O)c1ccc(F)cc1 | 0.6 | -0.58 | -5.7 | 7.9 | 53.4*
CCCCN(C)C(=O)c1cn(CC)c2ccc(S(=O)(=O)N(C)C)cc2c1=O | -0.2 | . | . | . | 59.5*
Cn1c(=O)cc(SCC(=O)NCc2cccnc2)c2ccccc21 | 4.2 | -0.27 | 1.2 | 1.6 | -6.7
COc1ccccc1NC(=O)N(Cc1ccc2c(c1)OCO2)Cc1nc2ccccc2c(=O)[nH]1 | -1.1 | -4* | 6.8 | -7.8 | -6.1
CCOC(=O)c1cccc(Nc2nc(-c3cccnc3)nc3ccccc23)c1 | 5.0 | -3.65* | -5.2 | 8.0 | -19.2
CCOCC(=O)Nc1nc2c(s1)C(=O)CC(C)(C)C2 | 10.3 | . | -5.6 | 4.0 | 41.4
